Screening data as filed in PubChem.
Mot1-301 SUMO: yeast Mot1-301 growth rescue at high temperature, primary screen, SUMOylation pathway inhibitor project, S. cerevisiae, ATP luminescence, 38.5C; S. cerevisiae Mot1-301 growth rescue; percent above DMSO median, 100 means doubled; growth rescue, % at 18.8 µM; 1% of 320,000 active;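 active = every valid replicate shows activation above 250% relative to neutral control wells; inactive = the rest, any valid replicate at or below 250%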;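 note: OY570 slx delta 5 strain wells were the positive control but not used for scaling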
AI-2 QS mod: Vibrio harveyi AI-2 quorum sensing modulators, primary screen, JMH597 strain, luminescence/OD600 ratio; activity change, % at 7.5 µM; 0.4% of 300,000 active; Vibrio harveyi JMH597 AI-2 luminescence/OD600 ratio, 9 h; stronger effect = lower value; strain lacks LuxN and CqsS sensors; 0 = neutral-control median; in the data active = activity change below about -75%, passing the limit was not always enough; inconclusive = no clear call, values can overlap the other calls;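 note: luminescence divided by OD600 gain over 9 h not by final OD600 alone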
ALR inh: inhibitors of human ALR sulfhydryl oxidase, primary screen, biochemical, H2O2 detection, HRP-luminol luminescence, single point. AID 485317, 2010. purified ALR, DTT oxidation. FAD-linked sulfhydryl oxidase ALR (Homo sapiens), P55789. inhibition, % (no concentration beside the values). 3.8% of 290,000 active;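 active = mean replicate inhibition above about 79%, with every replicate also reaching it, limit read from the data; inconclusive = only one of the two criteria met; inactive = mean below limit and not every replicate reaching it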
Target sequence (P55789 whole entry, looked up): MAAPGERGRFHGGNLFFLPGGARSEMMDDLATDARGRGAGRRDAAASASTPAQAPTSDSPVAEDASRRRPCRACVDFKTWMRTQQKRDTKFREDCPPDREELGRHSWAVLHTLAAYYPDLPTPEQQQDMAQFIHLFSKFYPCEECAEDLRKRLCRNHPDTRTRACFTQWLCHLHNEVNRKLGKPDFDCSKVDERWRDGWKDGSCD
HIF act: HIF pathway transcriptional activators, primary screen, cell-based, U2OS HRE-luciferase, luminescence. U2OS HRE-luciferase reporter; normalized: DMSO 0%, desferrioxamine 100%. activation, % at 7.5 µM (by protocol). 0.32% of 300,000 active. AID 1910, 2009;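 active = mean activation of at least 10% of the iron chelator positive control signal, with at least half of replicates also reaching 10%; inconclusive = mean and replicate majority disagree about reaching 10%; inactive = mean and most replicates under 10%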
* marks the source's active call; other numbers are inactive results; ? = inconclusive; · = no result shown. Shown are actives, neighbours in structure and some others; about 4.8% of the full set was active somewhere.

SMILES	Mot1-301 SUMO	AI-2 QS mod	ALR inh	HIF act
COc1ccc(C(=O)Nc2ccccc2N2CCCC2)cc1S(=O)(=O)N1CCOCC1	114	19	98*	-2
CCCCNc1cc(NC(C)=O)cc2cc(OC)c(OC)cc12	-11	18	99*	0
C/C(=N/NC(=O)c1cccs1)c1c(C)[nH]n(-c2nc3ccccc3s2)c1=O	-34	11	45	0
COc1ccc(C)cc1NC(=O)CN(C)S(=O)(=O)c1ccc2c(c1)CC(C)N2C(C)=O (stereo unspecified)	-5	-1	-6	0
CCn1c(COc2ccc(C)cc2)nnc1SCC(=O)NNC(=O)c1ccc(OC)cc1	-8	-6	-7	0
CCN(CC(=O)Nc1c(F)cccc1F)C(=O)/C=C/c1ccc(Br)s1	-15	5	0	-9
CN(C)c1ccc(C(c2nnnn2C(C)(C)C)N2CCN(C(=O)c3ccco3)CC2)cc1 (stereo unspecified)	5	9	90*	-1
CCOCCCNc1ncnc2c1nc1n2CCCC1	795	13	-6	-29
O=C(Nc1nnc(-c2cccnc2)o1)c1cccc([N+](=O)[O-])c1	7	69	90*	-1
C/C(=N\Nc1ccccc1)c1c(O)cc(C)oc1=O	324*	16	99*	0
CS(=O)(=O)N1CCN(C(=O)c2cc(-c3cccnc3)nc3ccc(Cl)cc23)CC1	-2	-10	-11	0
O=C(NC(=S)Nc1ccccn1)c1cccc([N+](=O)[O-])c1	3	2	11	709*
Cc1cccc(C(=O)NC2CCN(S(=O)(=O)c3ccccc3)CC2)c1	-5	15	-3	-1
O=[N+]([O-])c1cc(/C=N/O)ccc1Oc1ccccc1Cl	266*	7	-2	1
COc1ccccc1NC(=O)CSC1=NC(=O)C(Cc2ccccc2)C(=O)N1 (stereo unspecified)	-2	7	99*	0
CCCCCCCCCCCC(=O)N1CC(=O)NC(=O)C1	24	6	4	-1
Cc1ccc2nc(-c3ccc(NC(=O)CSCC(=O)O)cc3)sc2c1	0	8	·	2
COc1ccc(-n2c(COc3cccc4ccccc34)nnc2SCC(=O)NCc2ccco2)cc1	1	10	-24	0
O=c1cc(O)nc(SCc2ccccc2)n1-c1ccc(Cl)cc1	1	31	98*	0
CCCCC(=O)NC(c1ccc(N(CC)CC)cc1)c1ccc2cccnc2c1O (stereo unspecified)	9	-43	7	97*
Cn1nccc1C(=O)Nc1cccc(S(=O)(=O)N2CCOCC2)c1	57	23	-13	0
CCN(CC)CCn1c(=S)[nH]c2ccccc2c1=O	-34	21	14	0
O=C(Oc1cc2oc(=O)cc(-c3ccccc3)c2cc1Cl)C1CCCCC1	-9	0	98*	1
Cc1c(C(=O)Nc2ccccc2)cnn1-c1ccccc1	38	8	8	3
Cn1c(/C=C/c2ccccc2)nc2ccccc2c1=O	14	4	-1	-9
SMILES	Mot1-301 SUMO	AI-2 QS mod	ALR inh	HIF act
O=C(CSc1ncnc2c1oc1ccccc12)Nc1nc2ccccc2s1	39	14	96*	0
CC(C)(C)c1nnc2sc(SCC(=O)c3ccccc3)nn2c1=O	4	16	98*	1
CC1(C)CC(=O)C(=Cc2cn(CCC#N)nc2-c2ccc(Cl)cc2)C(=O)C1	391	21	13	0
COc1ccc(CNC(=O)c2ccccc2SCC(=O)NCc2ccco2)cc1	-14	·	-5	·
Oc1ccc(-c2nc3ncccn3c2Nc2ccc3c(c2)OCO3)cc1	-3	21	99*	0
O=C(NCC1CCCCC1)c1ccccc1[N+](=O)[O-]	9	29	-1	0
CCCN=C(C)c1c(-c2ccccc2)[nH]n(-c2nc3ccccc3s2)c1=O	-26	19	37	0
O=C1CC(=O)Nc2cc(S(=O)(=O)N3CCN(c4ccc([N+](=O)[O-])cc4)CC3)ccc2N1	1	30	-4	0
COc1ccc2oc(C(=O)OC(C)C(=O)N3C(C)CCCC3C)c(C)c2c1 (stereo unspecified)	18	·	-6	·
COc1ccccc1-c1cc2nc(C)c(CCC(=O)NCc3ccc(F)cc3)c(C)n2n1	184	10	-5	-3
Cc1nnc(SCc2nc3sc4c(c3c(=O)[nH]2)CCCC4)[nH]c1=O	·	0	98*	-1
Cn1nc(C(F)(F)F)cc1C(=O)NC1CCCCCC1	0	11	27	237*
Oc1ccc(NCc2ccccc2OCc2ccccc2)cc1	1	14	9	0
CC(C)c1nc(SCC(=O)c2ccc(F)cc2)c2ccccc2n1	0	13	99*	0
CCOc1ccc(CCNC(=O)CSc2n[nH]c(N)n2)cc1OCC	357*	20	10	-1
COc1cc(NC(=O)CN2C(=O)C(c3ccccc3)=NC2(C)C)cc(OC)c1	-24	7	97*	0
CCOc1cccc(C(=O)NNC(=O)C2C3C=CC(C3)C2C(=O)O)c1 (stereo unspecified)	-23	12	-1	1
CCCCC[C@@H]1C=C(C(=O)O)[C@H](c2ccc(CC)cc2)N1S(=O)(=O)c1ccc(C)cc1	354*	·	·	·
O=C(CSc1nc2cc(Cl)ccc2o1)NC1CC1	-23	·	-5	·
O=C(NCc1ccc(Cl)cc1)C1CCCN(S(=O)(=O)c2cnc[nH]2)C1 (stereo unspecified)	153	6	94*	·
CC(C)CC(NC(=O)c1ccccc1NC(=O)c1ccccc1)C(=O)O (stereo unspecified)	-8	-5	4	369*
O=C(/C=C/c1ccccc1)c1ccc2c(c1)OCO2	-29	-13	97*	0
COc1ccc2c(c1)c(C(=O)N/N=C/c1ccc(O)c(O)c1)c(C)n2C	-30	0	100*	0
COC(=O)c1cc(S(=O)(=O)NCc2ccccc2OC)cn1C	25	-4	0	71*
Cc1nc(SCC(=O)Nc2nccs2)c(C#N)c(C)c1C	-7	·	-6	·
SMILES	Mot1-301 SUMO	AI-2 QS mod	ALR inh	HIF act
COc1ccc(C2=CC(=O)C[C@H](c3ccc(Cl)cc3)C2)cc1	-18	·	2	·
N#Cc1ccc(/C=N/NC(=S)Nc2ccc(S(=O)(=O)N3CCOCC3)cc2)cc1	-12	14	1	-1
COc1ccc(N2CCN(C(=O)c3cn(CC4CCCCC4)nn3)CC2)cc1	12	6	42	-1
COc1ccc(NC2CCCN(C(=O)CCc3ccccc3F)C2)cc1 (stereo unspecified)	-9	18	100*	0
O=C(Cn1cnc([N+](=O)[O-])n1)c1ccc(O)c(O)c1	105	-5	94*	1
Cc1cccc(CC(=O)N2CCN(C(=O)c3ccco3)CC2)c1	-21	18	-2	0
Cn1cccc1C(=O)OCc1cc(-c2ccco2)on1	21	·	-2	·
O=C(O)CSc1nnc(-c2cccc(S(=O)(=O)N3CCOCC3)c2)n1-c1ccc(F)cc1	-12	·	0	·
NS(=O)(=O)c1ccc(N/N=C/c2ccc[nH]2)c([N+](=O)[O-])c1	8	27	97*	0
Cc1n[nH]c(=S)n1-c1cccc(Cl)c1	-8	14	94*	0
O=C(O)CCn1c2c(c3ccccc31)CCCC2	3	24	99*	0
